Experimental findings from PubChem BioAssay (EPA / NIEHS) are described below.

The nature of assay [1]: BSK_LPS_PGE2: BioMAP Diversity Plus: LPS Assay for Prostaglandin E2 (PGE2) Biomarker Activity (AID 2283082).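 As to AC50: secreted prostaglandin E2 measured by ELISA in LPS-stimulated co-culture.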 Conditions: primary human HUVEC with PBMC; actives raise or lower the signal. The gist of the method:
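LPS-activated HUVEC/PBMC co-culture; cmpd dosed, 24 h; PGE2 by ELISA; bidirectional fit vs DMSO; SRB (0.1%, TCA-fixed, 560 nm) in parallel plates for overt cytotox.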

Read-out in assay [2]: Macrophage colony-stimulating factor (MCSF), CSF1 (gene 1435)
Nature of the assay: BSK_LPS_MCSF: BioMAP Diversity Plus: LPS Assay for Macrophage colony-stimulating factor (MCSF) Biomarker Activity (AID 2283083). As to conditions: primary human HUVEC with PBMC; actives raise or lower the signal. The gist of the method:
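Bidirectional fit versus DMSO of ELISA-measured M-CSF in co-cultured human umbilical vein endothelial cells and PBMC, sampled 24 h after dosing.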

Read-out in assay [3]: Tissue Factor, F3 (gene 2152)
Nature of the assay: BSK_LPS_TissueFactor: BioMAP Diversity Plus: LPS Assay for Tissue Factor Biomarker Activity (AID 2283084). Conditions: primary human HUVEC with PBMC; actives raise or lower the signal. In a few lines: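 Read-out: CD142 ELISA, 24 h. System: LPS-driven human endothelial/PBMC co-culture. Analysis: up- or down-signal fitted against DMSO.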

Read-out in assay [4]: Tumor necrosis factor (Homo sapiens) (UniProt P01375)
Nature of the assay: BSK_LPS_TNFa: BioMAP Diversity Plus: LPS Assay for Tumour Necrosis Factor alpha (TNFa) Biomarker Activity (AID 2283085). As to conditions: primary human HUVEC with PBMC; actives raise or lower the signal. The gist of the method:
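Read-out is ELISA of TNFa in primary human endothelial cell–PBMC co-cultures at 24 h after compound. Activity in either direction was fitted against DMSO.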

Read-out in assay [5]: Vascular cell adhesion molecule 1 (VCAM1), VCAM1 (gene 7412)
The experiment in a line: BSK_LPS_VCAM1: BioMAP Diversity Plus: LPS Assay for Vascular cell adhesion molecule 1 (VCAM1) Biomarker Activity (AID 2283086). Conditions: primary human HUVEC with PBMC; actives raise or lower the signal. The gist of the method: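 HUVEC + PBMC co-culture, LPS system; compound 24 h; VCAM-1 by ELISA; bidirectional fit vs DMSO control; parallel SRB (0.1%, TCA-fixed, 560 nm) for cytotoxicity.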

Read-out in assay [6]: CD38, CD38 (gene 952)
Nature of the assay: BSK_SAg_CD38: BioMAP Diversity Plus: SAg Assay for CD38 Biomarker Activity (AID 2283087). As to conditions: primary human HUVEC with PBMC; actives raise or lower the signal. The gist of the method: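 Human HUVEC plus PBMC co-culture stimulated with superantigen; CD38 measured by ELISA 24 h after chemical dosing. Fluorescence read-out, bidirectional fit against DMSO; cytotoxicity tracked in parallel by SRB and Alamar Blue.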

Read-out in assay [7]: CD40, CD40 (gene 958)
The experiment in a line: BSK_SAg_CD40: BioMAP Diversity Plus: SAg Assay for CD40 Biomarker Activity (AID 2283088). As to conditions: primary human HUVEC with PBMC; actives raise or lower the signal. In a few lines:
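Endpoint derived by fitting increases or decreases versus DMSO controls. CD40 is detected by fluorescence ELISA in a human vascular co-culture of endothelium and PBMC at 24 h.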

Read-out in assay [8]: CD69, CD69 (gene 969)
The experiment in a line: BSK_SAg_CD69: BioMAP Diversity Plus: SAg Assay for CD69 Biomarker Activity (AID 2283089).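 As to AC50: cell surface CD69 protein quantified by ELISA with fluorescence detection.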 As to conditions: primary human HUVEC with PBMC; actives raise or lower the signal. The gist of the method: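 ELISA, fluorescence read-out: CD69 on human umbilical vein endothelial cell + PBMC co-culture, 24 h post-dosing. Gain or loss of signal fitted bidirectionally against DMSO baseline.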

Read-out in assay [9]: Monocyte Chemoattractant Protein-1 (MCP1), CCL2 (gene 6347)
The experiment in a line: BSK_SAg_MCP1: BioMAP Diversity Plus: SAg Assay for Monocyte Chemoattractant Protein-1 (MCP1) Biomarker Activity (AID 2283090). Conditions: primary human HUVEC with PBMC; actives raise or lower the signal. The gist of the method: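 MCP-1 levels in the endothelial–PBMC SAg co-culture were quantified by ELISA at 24 h post-dosing; both increases and decreases versus DMSO scored. Cytotoxicity monitored by SRB total protein in parallel cultures.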

Read-out in assay [10]: E-selectin (Homo sapiens) (UniProt P16581)
The experiment in a line: BSK_SAg_Eselectin: BioMAP Diversity Plus: SAg Assay for Eselectin Biomarker Activity (AID 2283091). As to conditions: primary human HUVEC with PBMC; actives raise or lower the signal. The gist of the method: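 Endpoint values derive from bidirectional fitting relative to DMSO, using ELISA-measured E-selectin in a human vascular co-culture (umbilical vein endothelium plus PBMC) sampled 24 h after dosing.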

Read-out in assay [11]: Interleukin-8 (IL8), CXCL8 (gene 3576)
The experiment in a line: BSK_SAg_IL8: BioMAP Diversity Plus: SAg Assay for Interleukin-8 (IL8) Biomarker Activity (AID 2283094). Conditions: primary human HUVEC with PBMC; actives raise or lower the signal. The gist of the method:
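ELISA read-out of IL-8 in a primary human vascular co-culture (umbilical vein endothelium plus PBMC), taken 24 h after compound addition. Values derive from bidirectional fits against DMSO negative controls.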

The nature of assay [12]: BSK_SAg_Proliferation: Cell Proliferation Assessment in the BioMAP Diversity Plus: SAg Assay (AID 2283095).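 Also: relative cell number as total protein by SRB absorbance in sub-confluent culture.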 As to conditions: primary human HUVEC with PBMC. In a few lines:
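Cells (endothelium plus PBMC, human primary) were dosed with chemical, cultured 96 h, fixed in 10% TCA and stained with 0.1% SRB. Absorbance at 560 nm gave relative protein, fitted bidirectionally relative to DMSO.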

Read-out in assay [13]: Monokine induced gamma interferon (MIG), CXCL9 (gene 4283)
The experiment in a line: BSK_SAg_MIG: BioMAP Diversity Plus: SAg Assay for Monokine induced gamma interferon (MIG) Biomarker Activity (AID 2283092). Conditions: primary human HUVEC with PBMC; actives raise or lower the signal. The gist of the method: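 ELISA readout of MIG/CXCL9; primary human umbilical vein endothelial cells co-cultured with peripheral blood mononuclear cells; 24 h post-dose; gain/loss fit vs DMSO baseline.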

The nature of assay [14]: BSK_SAg_SRB: Viability Assessment in the BioMAP Diversity Plus: SAg Assay (AID 2283096).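 Also: cells read one day after compound addition; hits may be either gain or loss of signal compared with DMSO.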 As to conditions: primary human HUVEC with PBMC. The gist of the method:
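Total protein by sulforhodamine B staining, 24 h after dosing, in HUVEC–PBMC co-culture; DMSO-referenced bidirectional fitting.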

For assay [15], the target named is human CYP19A1, CYP19A1 (gene 1588) (UniProt P11511). The experiment in a line: NVS_ADME_hCYP19A1: NovaScreen (NVS) CYP450-related Enzyme Activity (ADME) Assay for human CYP19A1 (AID 2283098; active = hit-call score of the fitted dose curve at least 0.9, where 1 is the maximum). In a few lines: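 Biochem, cell-free; recombinant enzyme + specific substrate; fluorescence intensity at 0.5 h post-dose; 10 uM duplicate primary, conc. series for actives; acetonitrile = negative control/baseline; positive and negative controls on every plate.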
Chain of human CYP19A1, CYP19A1 (gene 1588) (P11511 whole entry, looked up): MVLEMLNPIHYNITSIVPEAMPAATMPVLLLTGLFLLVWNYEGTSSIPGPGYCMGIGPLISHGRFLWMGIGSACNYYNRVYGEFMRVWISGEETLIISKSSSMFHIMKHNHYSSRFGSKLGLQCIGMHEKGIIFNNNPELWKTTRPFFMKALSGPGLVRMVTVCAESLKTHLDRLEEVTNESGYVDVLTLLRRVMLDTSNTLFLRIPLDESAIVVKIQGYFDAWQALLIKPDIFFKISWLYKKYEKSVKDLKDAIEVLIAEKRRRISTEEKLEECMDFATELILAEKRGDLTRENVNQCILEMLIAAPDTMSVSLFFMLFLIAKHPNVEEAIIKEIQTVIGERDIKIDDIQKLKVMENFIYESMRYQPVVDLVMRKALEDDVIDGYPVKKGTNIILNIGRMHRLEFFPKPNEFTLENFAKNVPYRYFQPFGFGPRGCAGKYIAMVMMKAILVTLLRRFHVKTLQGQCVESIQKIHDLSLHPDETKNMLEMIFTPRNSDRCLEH

Assay [16] in a line: BSK_SAg_PBMCCytotoxicity: PBMC Cytotoxicity Assessment in the BioMAP Diversity Plus: SAg Assay (AID 2283093).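 Also: PBMC viability measured as Alamar Blue reduction fluorescence at 546/580 nm; fitted both ways against DMSO so a hit may be loss or gain of signal.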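 As to AC50: PBMC superantigen activated with SEB plus TSST-1 one hour after compound addition.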 Conditions: primary human HUVEC with PBMC. The gist of the method: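 Compound added to 75,000 PBMC/well for 1 h; SEB and TSST-1 then added at 20 ng/mL final each; 90 h incubation; Alamar Blue 6 h; read 546/580 nm ex/em. Activity fitted bidirectionally relative to DMSO baseline.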

Assay [17] deals with human CYP2A6, CYP2A6 (gene 1548) (UniProt P11509). The experiment in a line: NVS_ADME_hCYP2A6: NovaScreen (NVS) CYP450-related Enzyme Activity (ADME) Assay for human CYP2A6 (AID 2283099; active = hit-call score of the fitted dose curve at least 0.9, where 1 is the maximum). The gist of the method: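 Loss of fluorescence signal relative to acetonitrile vehicle reported CYP2A6 inhibition in a cell-free system using insect-cell-derived enzyme. Readings were taken at 0.5 h; top concentration in follow-up dose series was 20 uM.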
Chain of human CYP2A6, CYP2A6 (gene 1548) (P11509 whole entry, looked up): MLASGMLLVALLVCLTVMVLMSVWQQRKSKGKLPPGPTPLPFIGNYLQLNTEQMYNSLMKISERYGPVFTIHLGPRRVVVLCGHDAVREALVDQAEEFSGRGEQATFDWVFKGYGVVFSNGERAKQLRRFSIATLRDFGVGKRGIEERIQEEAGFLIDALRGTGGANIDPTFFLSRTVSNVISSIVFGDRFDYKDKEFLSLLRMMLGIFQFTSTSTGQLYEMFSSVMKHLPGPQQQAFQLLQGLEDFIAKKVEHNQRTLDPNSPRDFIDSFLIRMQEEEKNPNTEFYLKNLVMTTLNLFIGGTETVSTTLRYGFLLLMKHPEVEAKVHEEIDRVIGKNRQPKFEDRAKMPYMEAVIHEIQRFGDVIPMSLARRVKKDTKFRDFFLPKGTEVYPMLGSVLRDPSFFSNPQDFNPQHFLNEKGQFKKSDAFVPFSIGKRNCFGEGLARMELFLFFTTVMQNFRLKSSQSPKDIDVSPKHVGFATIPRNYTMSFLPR

In assay [18] the target is human CYP1A1, CYP1A1 (gene 1543) (UniProt P04798). The experiment in a line: NVS_ADME_hCYP1A1: NovaScreen (NVS) CYP450-related Enzyme Activity (ADME) Assay for human CYP1A1 (AID 2283100; active = hit-call score of the fitted dose curve at least 0.9, where 1 is the maximum). In a few lines:
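Inhibition of recombinant CYP1A1 turnover was assessed fluorometrically in a biochemical format 1 h after compound exposure. Testing began at 10 uM in duplicate and progressed to concentration series reaching 20 uM, with on-plate positive and negative controls.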

Assay [19] deals with human CYP2B6, CYP2B6 (gene 1555) (UniProt P20813). The experiment in a line: NVS_ADME_hCYP2B6: NovaScreen (NVS) CYP450-related Enzyme Activity (ADME) Assay for human CYP2B6 (AID 2283101; active = hit-call score of the fitted dose curve at least 0.9, where 1 is the maximum). The gist of the method: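 Fluorescence-based enzyme activity of recombinant human CYP2B6, measured 1 h post-dose against acetonitrile vehicle baseline. Screened at a single concentration of 10 uM in duplicate before concentration-response follow-up.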
Chain of human CYP2B6, CYP2B6 (gene 1555) (P20813 whole entry, looked up): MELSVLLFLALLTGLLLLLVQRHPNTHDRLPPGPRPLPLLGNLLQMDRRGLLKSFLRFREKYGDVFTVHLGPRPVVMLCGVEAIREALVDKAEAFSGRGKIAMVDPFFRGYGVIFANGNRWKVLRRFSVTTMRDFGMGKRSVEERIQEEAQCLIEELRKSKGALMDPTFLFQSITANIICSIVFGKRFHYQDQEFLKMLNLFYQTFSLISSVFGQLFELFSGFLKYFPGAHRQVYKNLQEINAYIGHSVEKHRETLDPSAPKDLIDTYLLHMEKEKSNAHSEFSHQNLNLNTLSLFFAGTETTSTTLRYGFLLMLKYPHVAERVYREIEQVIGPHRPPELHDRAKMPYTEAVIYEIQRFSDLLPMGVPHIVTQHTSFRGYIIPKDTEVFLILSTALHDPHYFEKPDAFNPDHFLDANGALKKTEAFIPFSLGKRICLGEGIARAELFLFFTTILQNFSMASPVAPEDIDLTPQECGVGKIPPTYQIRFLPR

For assay [20], the target named is human CYP2D6, CYP2D6 (gene 1565) (UniProt P10635). The experiment in a line: NVS_ADME_hCYP2D6: NovaScreen (NVS) CYP450-related Enzyme Activity (ADME) Assay for human CYP2D6 (AID 2283107; active = hit-call score of the fitted dose curve at least 0.9, where 1 is the maximum). In a few lines: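 Biochemical fluorescence assay, insect-cell-derived enzyme. Read at 1 h; inhibition taken from loss of signal against acetonitrile. Screened at 10 uM in duplicate, with concentration series for actives.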
Chain of human CYP2D6, CYP2D6 (gene 1565) (P10635 whole entry, looked up): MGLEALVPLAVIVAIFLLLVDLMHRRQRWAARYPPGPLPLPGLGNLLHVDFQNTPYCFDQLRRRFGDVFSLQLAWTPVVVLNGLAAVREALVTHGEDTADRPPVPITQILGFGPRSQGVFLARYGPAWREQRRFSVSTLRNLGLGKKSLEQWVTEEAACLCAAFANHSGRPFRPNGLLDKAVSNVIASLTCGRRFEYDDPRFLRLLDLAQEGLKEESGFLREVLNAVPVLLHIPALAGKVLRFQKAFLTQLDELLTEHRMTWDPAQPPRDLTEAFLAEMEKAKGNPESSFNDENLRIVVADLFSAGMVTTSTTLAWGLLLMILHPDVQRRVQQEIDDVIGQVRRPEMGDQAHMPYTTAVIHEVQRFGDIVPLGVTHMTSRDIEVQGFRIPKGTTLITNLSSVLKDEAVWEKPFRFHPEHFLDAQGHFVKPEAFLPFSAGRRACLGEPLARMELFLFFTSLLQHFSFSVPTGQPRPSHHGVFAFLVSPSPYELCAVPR

Results filed as inconclusive are left out. The source made the active and inactive calls. The calls were made as follows, unless noted: active = hit-call score of the fitted dose curve at least 0.9, where 1 is the maximum; inactive = score below 0.9.

Chain of E-selectin (Homo sapiens) (P16581 whole entry, looked up): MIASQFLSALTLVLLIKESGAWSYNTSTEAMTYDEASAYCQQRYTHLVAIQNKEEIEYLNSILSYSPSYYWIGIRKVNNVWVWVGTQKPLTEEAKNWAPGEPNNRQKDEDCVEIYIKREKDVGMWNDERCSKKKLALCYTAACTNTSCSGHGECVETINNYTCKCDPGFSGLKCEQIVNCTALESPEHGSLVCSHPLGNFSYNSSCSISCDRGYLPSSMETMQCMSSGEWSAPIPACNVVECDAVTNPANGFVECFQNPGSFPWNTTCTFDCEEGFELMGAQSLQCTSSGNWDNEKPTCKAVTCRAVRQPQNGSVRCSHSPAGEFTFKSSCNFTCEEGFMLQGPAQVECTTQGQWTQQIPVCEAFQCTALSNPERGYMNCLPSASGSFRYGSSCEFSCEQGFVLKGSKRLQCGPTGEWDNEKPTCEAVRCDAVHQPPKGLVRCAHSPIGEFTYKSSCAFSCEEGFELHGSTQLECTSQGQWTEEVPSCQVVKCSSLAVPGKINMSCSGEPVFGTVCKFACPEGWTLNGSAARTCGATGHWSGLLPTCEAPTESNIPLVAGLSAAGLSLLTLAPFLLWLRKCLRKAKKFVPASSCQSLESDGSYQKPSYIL
Chain of Tumor necrosis factor (Homo sapiens) (P01375 whole entry, looked up): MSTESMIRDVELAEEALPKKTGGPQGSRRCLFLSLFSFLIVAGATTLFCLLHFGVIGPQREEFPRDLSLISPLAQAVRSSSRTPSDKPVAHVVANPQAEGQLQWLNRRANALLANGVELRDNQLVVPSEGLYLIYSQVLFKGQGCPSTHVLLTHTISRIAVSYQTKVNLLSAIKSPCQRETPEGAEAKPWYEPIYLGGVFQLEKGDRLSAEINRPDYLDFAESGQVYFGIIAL
Chain of human CYP1A1, CYP1A1 (gene 1543) (P04798 whole entry, looked up): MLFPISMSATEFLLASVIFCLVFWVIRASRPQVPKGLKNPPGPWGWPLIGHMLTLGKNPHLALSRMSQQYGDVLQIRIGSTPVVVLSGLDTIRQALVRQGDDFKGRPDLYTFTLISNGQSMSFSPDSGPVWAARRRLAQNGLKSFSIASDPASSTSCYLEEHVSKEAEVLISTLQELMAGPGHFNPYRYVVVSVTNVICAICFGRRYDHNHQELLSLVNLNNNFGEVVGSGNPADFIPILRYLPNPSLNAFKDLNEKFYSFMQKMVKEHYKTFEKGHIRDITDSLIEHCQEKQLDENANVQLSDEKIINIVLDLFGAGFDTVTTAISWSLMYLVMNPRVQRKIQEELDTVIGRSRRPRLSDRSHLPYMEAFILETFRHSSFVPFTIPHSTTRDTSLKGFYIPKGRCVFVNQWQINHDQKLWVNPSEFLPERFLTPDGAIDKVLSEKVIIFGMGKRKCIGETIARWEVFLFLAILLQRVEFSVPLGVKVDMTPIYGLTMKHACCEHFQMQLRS

For the compound `O=C(O)Cn1c(=O)n(Cc2ccc(Br)cc2F)c(=O)c2ccc(Cl)cc21`, the results for the AC50 in assay [1] and in assay [4] were 10.5 µM (active) and 1.07 µM (active), respectively. In addition, the outcome in assay [2], in assay [3], in assay [5], in assay [6], in assay [7] and in assay [8] was inactive. In addition, the outcome in assay [9], in assay [10], in assay [11] and in [12] was inactive.
`Cc1ccc(C(C)C)cc1`: the outcome in assay [1], in assay [2], in [3], in assay [4], in assay [5] and in assay [6] was inactive. In addition, the outcome in [7], in assay [8], in assay [9], in assay [10], in assay [13] and in [11] was inactive. For the same compound, the outcome in assay [12] and in [14] was inactive.
Turning to `OCCO`, the outcome in assay [1], in assay [2], in assay [3], in assay [4], in [5] and in assay [6] was inactive. For the same compound, the result in assay [7], in assay [8], in assay [9], in [10], in [11] and in [12] was inactive. The compound was called inactive in [15].
`Oc1ccc2ccccc2c1`: the AC50 is 13.2 µM (active) in assay [1] and 10.8 µM (active) in [10]. Moreover, the result in [2], in assay [3], in assay [4], in assay [5], in assay [6] and in [7] was inactive. Further, the result in assay [8], in assay [9], in assay [16], in assay [11] and in [12] was inactive.
For the compound `NCc1cccc(C2CCN(C(=O)c3ccc(C#Cc4ccccc4F)o3)CC2)c1`, the result in assay [1] was inactive. The AC50 is 26 µM (active) in [2]; 28.2 µM (active) in assay [3]; 27.7 µM (active) in [4]; 24.6 µM (active) in [5]; 17.4 µM (active) in assay [6]; 15.3 µM (active) in assay [7]. Also, the AC50 in [8] was 22.1 µM (active); in [9] it was 28 µM (active); in [10], 23.8 µM (active); in assay [13], 35.1 µM (active); in assay [16], 11.9 µM (active); in [11] it was 15.8 µM (active). In addition, the AC50 was 7.97 µM (active) in assay [12]; 17.9 µM (active) in assay [17]; 7.2 µM (active) in [18]; 5.71 µM (active) in assay [19]; 6.76 µM (active) in assay [20].
With `CCCOC(=O)c1cc(O)c(O)c(O)c1`, the AC50 in [1] was 4.97 µM (active); in assay [9], 29 µM (active); in [10], 14.3 µM (active); in [12], 17 µM (active). Besides, the result in assay [2], in assay [3], in assay [4], in [5], in [6] and in [7] was inactive. In addition, the result in [8], in assay [16] and in assay [11] was inactive.
